Screens deposited in PubChem by several laboratories.
In the library only some 2.9% were active in any assay of this set; here they are far more common.
Peg3 promoter: inhibitors of Peg3 promoter. 360,000 compounds, 1.7% hits. inhibition, % at 20 µM. AID 588405. HeLa PEG-Prom luciferase reporter, luminescence, overnight;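 active = inhibition of at least 50% at 20 µM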
Shn3 inh set2: Schnurri-3 reporter inhibition in Clone20 osteoblasts | Clone20 osteoblast Shn3 3'UTR firefly luciferase, 24 h | inhibition, % at 12.5 µM | 360,000 compounds, 0.52% hits;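 active = mean inhibition of at least 75% with every replicate also reaching 75%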;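 also: 0% = median of neutral control wells and 100% = pilot-screen positive control compound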
KKLEB tox: counter-screen for CF NF-kB inhibitors: cytotoxicity; activity change (cytotoxicity), % at 5 µM; 360,000 compounds, 0.36% hits; KKLEB CF airway cells viability, ATPlite luminescence, overnight; hits give low values; cells stimulated with P. aeruginosa culture filtrate;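 active = corrected activity change at or below -50% at 5 µM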
HIF-2a block: blocks HIF-2a reporter activity. inhibition, % at 18.8 µM. 786-0 RCC cells HIF-2a reporter, luciferase luminescence, overnight. 360,000 compounds, 0.72% hits;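 active = inhibition of the luminescence signal of 40% or more relative to plate controls, in a single-dose primary screen at 18.75 µM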
LMP1 NFkB inh: Epstein-Barr LMP1 NF-kappaB reporter inhibition | 350,000 compounds, 0.69% hits | LMP1-induced NF-kappaB luciferase reporter cells, luminescence | inhibition, % at 12.5 µM; in the data active = inhibition above about 41%;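 also: 0% = neutral control wells and 100% = reference inhibitor control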
CF NFkB inh: inhibitors of cystic fibrosis induced NF-kB; KKLEB NF-kB-GFP reporter, PAF-induced, GFP fluorescence overnight; inhibition, % at 5 µM; 360,000 compounds, 0.86% hits; AID 588850;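 active = at least 50% inhibition at 5 µM, scaled per plate between neutral and stimulator controls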;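 also: PAF is a Pseudomonas aeruginosa culture filtrate used as stimulus; plate controls were PAF-stimulated DMSO wells for no effect and unstimulated DMSO wells for full effect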
The depositor's hits bear a star; ? = inconclusive; . = no result given; ! = not confirmed by another sample.

SMILES | Peg3 promoter | Shn3 inh set2 | KKLEB tox | HIF-2a block | LMP1 NFkB inh | CF NFkB inh
C=CCc1cc(OC)ccc1OCCOCCN1CCc2ccccc2C1 | 13.9 | 73.9 | -11.5 | 12.5 | -10.4 | 0.3
CCCCCC1NC(=O)NC1CCCCCC(=O)O (centres undefined) | -0.3 | 4.5 | -11.4 | 9.9 | -1.9 | 14.6
COc1ccc(-c2ccnc3cc(C(=O)O)nn23)cc1 | -0.6 | 4.6 | -6.2 | 13.8 | 56.8* | -5.6
CCC(C)NCCCOc1ccc(Cl)cc1C(C)(C)C (centres undefined) | -2.6 | -11.0 | -2.2 | 9.2 | -9.2 | 5.3
COc1ccc(CC(=O)Nc2cccc(-c3nnc(-c4ccco4)o3)c2)cc1 | 22.0 | 9.3 | 2.7 | -16.6 | 11.9 | -31.2
CCOC(=O)/C(N=Nc1ccc(F)cc1)=C(/O)c1ccc([N+](=O)[O-])cc1 | -6.2 | 2.2 | -14.3 | -1.0 | -0.2 | 66.9*
O=c1c(Cl)c(Cl)cnn1Cc1ccc(F)cc1 | 73.9* | -2.8 | -4.8 | 14.1 | -9.0 | 34.7
O=S(=O)(Nc1nc(-c2ccccc2)cs1)c1cccc(C(F)(F)F)c1 | 30.4 | -4.5 | 1.1 | 9.2 | 5.6 | 7.6
N#C/C(=C\c1ccccc1[N+](=O)[O-])C(=O)NCc1ccccc1 | 16.1 | -3.7 | -6.7 | 22.1 | -4.1 | 4.0
CCOc1ccc(-c2cc(C(=O)N3CCN(c4ccccn4)CC3)c3ccccc3n2)cc1 | -56.6 | -33.9 | -68.0* | -286.1 | 12.5 | 1.8
COc1ccc(NC(=O)/C(C#N)=C/c2cc(C)n(-c3ccc(N4CCOCC4)c([N+](=O)[O-])c3)c2C)cc1 | 19.1 | 72.6 | -11.2 | 4.4 | 44.5* | 11.3
COc1ccc(C(=O)/C=C2\C(=O)Nc3ccc(Br)cc32)cc1 | 76.3* | 36.6 | -13.7 | -43.0 | 9.1 | 10.7
CC(=O)NCCNc1nc(NC(C)C)nc2cc(-c3ccccc3)sc12 | -7.2 | -8.3 | 2.6 | -18.7 | . | -9.4
COc1ccc(NC(C)C(=O)N/N=C/c2c(O)ccc3ccccc23)cc1 (centres undefined) | 57.4* | 48.2 | -8.7 | 15.8 | 3.3 | -13.2
CCn1c2ccccc2c2nnc(SCCCn3c(=O)[nH]c4ccccc43)nc21 | 50.1* | 6.2 | -0.2 | 27.2 | 11.1 | -20.0
O=C(Nc1nc(-c2ccccn2)cs1)c1cc(Cl)ccc1[N+](=O)[O-] | 46.8 | 97.0* | -2.4 | -48.9 | ? | -43.6
COc1ccc(N(C(=O)Cn2nnc(-c3ccccc3F)n2)C(C(=O)NCC2CCCO2)c2ccc(Cl)cc2)cc1 (centres undefined) | 58.1* | -23.4 | 2.4 | 20.6 | -8.5 | -10.9
N#Cc1ccc(Nc2nc(-c3ccccc3)c(C(=O)c3ccccc3)s2)cc1 | 61.0* | 1.7 | 12.5 | -97.5 | . | 15.4
CCc1cc2c(N3CCN(c4ccccc4)CC3)ncnc2s1 | 27.9 | 83.0 | -8.1 | -32.1 | 44.5* | 10.5
CCN(CC)S(=O)(=O)c1ccc(OCCNS(C)(=O)=O)cc1 | -4.0 | -9.0 | 5.8 | 15.6 | 1.0 | -6.1
Cc1ccc(OCC(=O)OCC(=O)NC2CCCCCC2)cc1C | 3.9 | 14.2 | -2.3 | 10.5 | 0.6 | 9.2
COc1cccc(-c2ccc(NC(=O)C3CCCN(CCCn4cccn4)C3)cc2)c1 (centres undefined) | -5.0 | -5.9 | -9.2 | -32.0 | 2.8 | -11.2
CC(C)(C)c1ccc(Cn2c(=N)n(CC(O)c3ccco3)c3ccccc32)cc1 (centres undefined) | 105.4* | 82.5* | -22.5 | 1.0 | -87.3 | 24.7
COc1cc(CNCCO)cc(Cl)c1OCc1ccc(Cl)cc1Cl | 104.7* | 11.1 | -14.4 | 4.6 | -0.8 | 12.7
CCCCCCNc1nc(Cl)nc(NC(C)(C)CO)n1 | 8.8 | -0.6 | -9.8 | 4.7 | 4.5 | 16.1
SMILES | Peg3 promoter | Shn3 inh set2 | KKLEB tox | HIF-2a block | LMP1 NFkB inh | CF NFkB inh
Cc1ccc(C)c(Cn2nnc3c(=O)[nH]c(C(=O)NCc4ccco4)nc32)c1 | -0.7 | -28.0 | -12.8 | 9.4 | 5.9 | 22.7
Cc1ccc2[nH]c(-c3cccc(F)c3)cc(=O)c2c1 | -183.2 | -32.8 | -1.3 | -119.5 | -7.2 | 40.5
CC1(c2ccc3c(c2)OCCO3)NC(=O)N(CC(=O)Nc2c(F)cccc2F)C1=O (centres undefined) | 12.2 | -18.4 | 3.2 | 5.2 | 1.7 | 8.8
COc1ccc(C(=O)CN(CCC(=O)O)S(=O)(=O)c2ccc([N+](=O)[O-])cc2)cc1 | -4.1 | 4.2 | 9.4 | 5.5 | 60.8* | -11.9
COc1cc(C)c2sc3ccccc3c(=O)c2c1NCCN(C)C | 100.4* | 2.6 | -19.0 | -34.5 | -4.3 | -28.8
CC(=O)c1cccc(CN2CCCC(C(=O)Nc3cccc(-n4cccn4)c3)C2)c1 (centres undefined) | 19.5 | -15.8 | 5.3 | 7.9 | -0.9 | 2.8
CCN(CC)c1ccc2cc(NC(=O)CCC(=O)O)c(=O)oc2c1 | 43.9 | 61.2 | -5.3 | 84.3* | 38.1 | -10.4
O=C(NN=Cc1c(O)ccc2ccccc12)c1ccncc1 | 44.7 | 90.3* | 4.1 | -4.2 | 62.2* | -10.8
COCCn1c(C)cc(C(=O)COC(=O)C23CC4CC(CC(O)(C4)C2)C3)c1C | -87.2 | -8.7 | -1.8 | -48.1 | 41.7* | 21.2
O=C(Nc1ccc(N2CCOCC2)cc1)c1cc(-c2ccncc2)nc2ccccc12 | 17.5 | 15.0 | -13.9 | 13.1 | -2.1 | -8.5
CC(C)(CO)NCc1c(OCc2ccc(Cl)cc2)ccc2ccccc12 | 53.7* | 16.6 | -1.3 | -54.3 | 9.5 | 10.8
O=C1CC2(CCN(C(=O)c3cccc(F)c3)CC2)Oc2ccccc21 | 14.5 | -8.3 | 14.1 | 6.3 | -3.3 | -24.7
COc1ccc(-n2c(C)c(C(C)=O)c3cc(OC(C)=O)ccc32)cc1 | 15.7 | 17.9 | -10.9 | 35.5 | 59.6* | 83.3*
COc1cc(OC)c2ccc(=O)oc2c1C(CCN1CCCC1)c1ccc(N(C)C)cc1 (centres undefined) | -48.5 | -19.6 | -6.5 | 1.6 | -3.3 | 1.4
CCN(CC)S(=O)(=O)c1ccc(N/N=C(\C)c2ccc(OC)cc2O)nc1 | 37.5 | 91.2* | -0.5 | 6.3 | 32.0 | -5.0
Cc1ccccc1Cn1cc(NC(=O)c2cc(-c3cccs3)on2)cn1 | 11.9 | -15.6 | -53.6* | -25.9 | 0.5 | 45.8
COc1cc(OC)c2ccc(=O)oc2c1C(CCN1CCCC(C)C1)c1ccc2c(c1)OCO2 (centres undefined) | -6.9 | -3.8 | -15.9 | 5.2 | 2.4 | 20.6
CC(C)(C)OC(=O)NCCCCCc1cn(CC(=O)NCCCCCCCCCCC(=O)N2CCN(C(=O)OC(C)(C)C)CC2)nn1 | -75.4 | 80.9 | -8.7 | -80.0 | 12.5 | 10.7
CCN(C(=S)NCc1ccccc1)c1cccc2ccccc12 | 15.5 | 26.3 | 2.8 | 18.8 | 6.4 | 5.7
C#CCOc1ccc(C2C3=C(COC3=O)Nc3cc4c(cc32)OCO4)cc1OC (centres undefined) | 12.8 | 1.7 | 4.7 | 15.6 | -4.4 | -3.3
O=C(Nc1ccc(Cl)cc1)c1ccc2snnc2c1 | -237.2 | -25.6 | -1.4 | -251.3 | 79.9* | 4.5
